For 92 compounds, inhibition results are on record in PubChem BioAssay AID1671202 (University of Kansas High Throughput Screening Laboratory, 2021).

Several values for one entry are separate records, joined by “and”; a condition that tells them apart may be missing. Equal values may be shown once. Hit rate of the full screen: of about 190,000 compounds, about 6,900 (3.6%) were called active. Rule as the data show it: active = inhibition above about 50%; inactive = the rest. The full list was thinned out, with actives kept by preference. Some compounds were tested as several samples or in several runs, with calls that do not always agree.

The test deals with Huntingtin (Homo sapiens) (UniProt P42858). Kind of test: mutant huntingtin-calmodulin interaction inhibitors – biochemical, AlphaScreen, primary screen (AID 1671202).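 Also: 0% = both proteins with DMSO and 100% = one protein alone.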 Particulars: AlphaScreen His-mHTT/GST-CaM binding, luminescence; at 15 µM, stronger effect = higher value. A general note: In Alpha technology, singlet oxygen from a donor bead excites a nearby acceptor bead.
Huntingtin (Homo sapiens), sequence (P42858 whole entry, looked up, stated change not applied): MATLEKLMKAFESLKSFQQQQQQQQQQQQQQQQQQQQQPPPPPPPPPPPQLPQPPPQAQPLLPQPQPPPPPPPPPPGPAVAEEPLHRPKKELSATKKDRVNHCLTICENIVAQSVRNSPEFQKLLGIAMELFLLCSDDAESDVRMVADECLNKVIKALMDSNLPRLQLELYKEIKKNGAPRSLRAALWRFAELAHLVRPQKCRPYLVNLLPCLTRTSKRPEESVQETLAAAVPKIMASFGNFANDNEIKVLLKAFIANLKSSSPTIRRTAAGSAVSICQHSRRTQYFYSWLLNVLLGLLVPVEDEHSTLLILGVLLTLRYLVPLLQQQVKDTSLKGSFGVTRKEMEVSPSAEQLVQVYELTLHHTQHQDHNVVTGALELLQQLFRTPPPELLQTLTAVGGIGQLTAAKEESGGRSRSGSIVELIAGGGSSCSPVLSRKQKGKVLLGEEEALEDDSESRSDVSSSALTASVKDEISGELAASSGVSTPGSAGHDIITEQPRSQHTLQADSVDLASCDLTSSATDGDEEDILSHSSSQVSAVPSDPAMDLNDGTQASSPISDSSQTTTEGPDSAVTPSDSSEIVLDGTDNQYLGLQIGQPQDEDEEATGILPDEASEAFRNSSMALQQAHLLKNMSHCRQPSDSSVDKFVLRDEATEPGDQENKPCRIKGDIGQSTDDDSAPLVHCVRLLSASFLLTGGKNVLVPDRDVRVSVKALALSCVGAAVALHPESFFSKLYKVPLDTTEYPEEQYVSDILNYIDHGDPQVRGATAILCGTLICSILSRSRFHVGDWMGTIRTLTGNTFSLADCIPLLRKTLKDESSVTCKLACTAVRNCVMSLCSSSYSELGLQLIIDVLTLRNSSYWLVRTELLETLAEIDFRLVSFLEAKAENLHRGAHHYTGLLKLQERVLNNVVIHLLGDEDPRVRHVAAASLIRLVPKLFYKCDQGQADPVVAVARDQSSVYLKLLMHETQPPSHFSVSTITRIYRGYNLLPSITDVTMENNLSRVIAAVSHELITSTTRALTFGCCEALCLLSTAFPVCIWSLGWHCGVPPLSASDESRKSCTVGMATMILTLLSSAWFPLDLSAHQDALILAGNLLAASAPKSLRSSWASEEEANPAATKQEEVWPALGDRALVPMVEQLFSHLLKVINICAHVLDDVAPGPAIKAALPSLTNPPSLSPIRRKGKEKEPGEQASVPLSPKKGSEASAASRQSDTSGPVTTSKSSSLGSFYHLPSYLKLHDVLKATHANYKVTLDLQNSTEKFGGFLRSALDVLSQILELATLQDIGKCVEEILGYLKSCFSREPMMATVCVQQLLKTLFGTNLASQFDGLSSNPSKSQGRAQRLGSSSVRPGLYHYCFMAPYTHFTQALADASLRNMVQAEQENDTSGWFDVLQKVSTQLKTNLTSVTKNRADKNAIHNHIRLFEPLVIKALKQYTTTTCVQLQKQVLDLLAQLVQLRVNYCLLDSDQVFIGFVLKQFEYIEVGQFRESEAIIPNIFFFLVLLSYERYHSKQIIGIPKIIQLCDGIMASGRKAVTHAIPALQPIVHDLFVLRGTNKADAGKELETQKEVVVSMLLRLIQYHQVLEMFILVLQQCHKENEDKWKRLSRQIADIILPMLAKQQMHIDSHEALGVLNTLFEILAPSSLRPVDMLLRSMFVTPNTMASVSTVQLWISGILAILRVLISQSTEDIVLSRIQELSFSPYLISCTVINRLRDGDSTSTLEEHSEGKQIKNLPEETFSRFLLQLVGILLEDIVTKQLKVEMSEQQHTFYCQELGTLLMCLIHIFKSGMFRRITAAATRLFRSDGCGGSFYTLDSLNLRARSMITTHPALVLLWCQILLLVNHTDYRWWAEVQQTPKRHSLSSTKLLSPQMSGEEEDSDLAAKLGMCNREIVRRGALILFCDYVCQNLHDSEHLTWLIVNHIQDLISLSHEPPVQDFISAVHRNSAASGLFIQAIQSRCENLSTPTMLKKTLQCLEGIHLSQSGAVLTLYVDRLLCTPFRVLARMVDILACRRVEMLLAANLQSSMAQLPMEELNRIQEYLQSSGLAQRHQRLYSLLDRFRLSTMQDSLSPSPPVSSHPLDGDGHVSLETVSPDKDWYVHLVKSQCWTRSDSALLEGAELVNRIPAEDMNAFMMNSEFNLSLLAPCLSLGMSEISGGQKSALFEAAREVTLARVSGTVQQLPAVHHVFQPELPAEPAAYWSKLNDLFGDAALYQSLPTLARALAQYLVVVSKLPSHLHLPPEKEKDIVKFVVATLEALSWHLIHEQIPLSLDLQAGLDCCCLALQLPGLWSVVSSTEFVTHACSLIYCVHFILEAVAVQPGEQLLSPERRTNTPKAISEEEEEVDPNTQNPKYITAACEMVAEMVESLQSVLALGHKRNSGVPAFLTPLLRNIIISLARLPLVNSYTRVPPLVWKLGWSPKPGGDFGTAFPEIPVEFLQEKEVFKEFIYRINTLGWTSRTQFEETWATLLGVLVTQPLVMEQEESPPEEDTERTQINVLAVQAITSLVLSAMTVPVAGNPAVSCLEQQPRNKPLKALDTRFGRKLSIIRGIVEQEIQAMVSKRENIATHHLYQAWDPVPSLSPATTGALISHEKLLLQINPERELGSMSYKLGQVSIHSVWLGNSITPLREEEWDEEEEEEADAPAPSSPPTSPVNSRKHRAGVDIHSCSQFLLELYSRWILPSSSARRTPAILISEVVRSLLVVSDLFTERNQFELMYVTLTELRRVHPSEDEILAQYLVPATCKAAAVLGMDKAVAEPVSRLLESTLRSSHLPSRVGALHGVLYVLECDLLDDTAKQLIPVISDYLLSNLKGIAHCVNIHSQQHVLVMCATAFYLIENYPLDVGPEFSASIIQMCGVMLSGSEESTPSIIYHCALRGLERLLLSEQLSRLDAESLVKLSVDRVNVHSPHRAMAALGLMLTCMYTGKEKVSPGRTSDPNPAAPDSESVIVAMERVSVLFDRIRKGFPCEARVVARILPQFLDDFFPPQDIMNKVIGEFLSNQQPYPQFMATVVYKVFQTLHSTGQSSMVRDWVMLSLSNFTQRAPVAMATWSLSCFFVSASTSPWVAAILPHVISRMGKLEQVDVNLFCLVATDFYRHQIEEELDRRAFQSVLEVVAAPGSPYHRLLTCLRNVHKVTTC
Consider `Cc1cc(C)nc(SCC(=O)c2ccc(Cl)cc2)n1`, for which the inhibition (in general, the relative decrease from the control value, in per cent) was 1.3% (inactive).
Turning to `CCOc1ccc(C(=O)Nc2ccccc2I)cc1[N+](=O)[O-]`, the inhibition was 4.6% (inactive).
Regarding `O=C1NC(c2cccc([N+](=O)[O-])c2)C(=C(O)c2ccc(Br)cc2)C1=O` (configuration not stated), the inhibition was 7.7% (inactive).
For the compound `CCOc1cc(/C=C2\C(=O)NN(c3ccccc3)C2=O)cc(Cl)c1OCC`, the inhibition is 61% (active).
With `Cc1ccc(NC(=O)CN2C(=O)C(c3ccc(Cl)cc3)=NC2(C)C)cc1`, the inhibition is -11.7% (inactive).
On to `c1csc(CN2CCN(c3cnn4cnnc4c3)CC2)c1`, for which the inhibition is 0.4% (inactive).
`Clc1ccc2[nH]c3c(c2c1)CCCC3NCCOc1ccccc1` (configuration not stated): the inhibition is 100% (active).
The same measure for `CCCNC(=O)c1cn(-c2ccc(C)cc2)nn1`: -7.1% (inactive); for `O=C(c1ccc(F)cc1)N1CCCC1c1ccccc1F` (configuration not stated): -8.08% (inactive); for `COc1ccc(C(=O)NCCc2nc3ccccc3n2Cc2ccccc2C)cc1OC`: 77% (active).
For the compound `CN(CCc1ccccn1)C(=O)C1CCCN(c2cnn(C)c(=O)c2)C1` (configuration not stated), the inhibition was -0.11% (inactive).
Take `CNCC(=O)N1N=C(c2cccn2C)CC1c1ccccc1` (configuration not stated): the inhibition was 8.9% (inactive).
With `Cc1ccccc1NCc1cc(=O)oc2cc(O)c(O)cc12` the figure was 29.6% (inactive); with `O=C(Nc1nnc(Cc2cccs2)o1)c1ccc(Cl)cc1Cl`, 6% (inactive); with `COc1ccc(NC(=O)N2CCc3[nH]cnc3C2c2ccccc2)cc1OC` (configuration not stated), 3.67% (inactive).
Turning to `Oc1c(C(Nc2ccccn2)c2cccnc2)ccc2cccnc12` (configuration not stated), the inhibition is 100% (active).
Regarding `CCS(=O)(=O)NCC1CCC(C(=O)Nc2ccccc2C)CC1` (configuration not stated), the inhibition is -10.6% (inactive).
Regarding `COCc1cc(C)nc2sc(C3=NC(C)(C)Cc4ccccc43)c(N)c12`, the inhibition is 58% (active).
For the compound `COc1ccccc1NC(=O)CC(C)c1ccccc1` (configuration not stated), the inhibition is -7.2% (inactive).
As to `Cc1ccc(N2CC(C(=O)Nc3cc(C(F)(F)F)ccc3Cl)CC2=O)cc1C` (configuration not stated), the inhibition was -1% (inactive).
As to `COc1ccc([N+](=O)[O-])cc1NC(=O)CC(C)C`, the inhibition is -0.3% (inactive).
Turning to `C=CCNC(=O)C(=O)NCc1ccccn1`, the inhibition was -1.5% (inactive).
For `Cc1ccc(NC(=O)N2CCC3(CC2)Nc2cc(F)ccc2-n2cccc23)c(Cl)c1`, the inhibition was 31.9% (inactive).
`COc1ccc(C2C3C(=O)N(c4ccc([N+](=O)[O-])cc4)C(=O)C3N3CCCN23)cc1` (configuration not stated): the inhibition was -1% (inactive).
Take `Cc1ccccc1NC(=O)NCc1ccsc1`: the inhibition is -8.6% (inactive).
As to `CCNC(=O)c1cccc(N2CCNC(c3ccccc3)C2)n1` (configuration not stated), the inhibition was 2.6% (inactive).
For the compound `O=C(NCc1ccccc1Cl)c1cnn2c3c(cnc12)CCCCCC3`, the inhibition was -7% (inactive).
With `CC(C)Cn1cc(C(=O)NC2CCCCCC2)c2c3ccccc3n(C)c2c1=O`, the inhibition was 1% (inactive).
With `CCn1c(SCC(=O)Nc2ccc(Br)cc2)nnc1-c1cc(OC)cc(OC)c1` the figure was 4.9% (inactive); with `COc1ccc(N2CC(C(=O)Nc3ccc(C(C)C)cc3)CC2=O)cc1` (configuration not stated), 0.1% (inactive); with `COc1cc(C=C2SC(=S)N(c3ccc(O)cc3)C2=O)ccc1O`, 58.5% (active).
As to `CNC(=O)C(=O)Nc1ccc(OC)cc1`, the inhibition was 2% (inactive).
As for `COc1ccccc1NC(=O)c1c(NCc2ccncc2)sc2c1CCCC2`, the inhibition was 65% (active).
Turning to `O=C1[C@H]2OC[C@H](O2)[C@@H]2[C@H]1[C@H]1C=Cc3ccccc3N1[C@@H]2C(=O)c1ccc(F)cc1`, the inhibition was 91.4% (active).
For the compound `O=S1(=O)CC(N2CCC(Cc3ccccc3)CC2)CN1Cc1ccccc1` (configuration not stated), the inhibition is 19.9% (inactive).
On to `O=C(CCC(=O)N1CC2CCCN2c2ccccc21)NCc1cccc(Br)c1` (configuration not stated), for which the inhibition is 36.6% (inactive).
As to `CN(C)c1ccc(CCCNC(=O)C23CC4CC(CC(C4)C2)C3)cc1`, the inhibition is 1.3% (inactive).
Take `Cc1c(Cl)cccc1NC(=O)c1ccc(F)c(S(=O)(=O)N2CCCC2)c1`: the inhibition is 3% (inactive).
Consider `CCNC(=O)N(C)CC(=O)N1N=C(c2ccc(C)c(C)c2)CC1c1ccc(C)cc1` (configuration not stated), for which the inhibition was 73.4% (active).
As for `O=C(CSc1nnc(NC(=O)c2ccccc2F)s1)Nc1ccc(Br)cc1`, the inhibition is 1.2% (inactive).
For `COc1cccc(C2Nc3ccc(C(=O)O)cc3C3C=CCC32)c1OC` (configuration not stated), the inhibition was 15% (inactive).
Consider `O=C(c1ccco1)N1CCCC(c2nncn2-c2ccccc2)C1` (configuration not stated), for which the inhibition is 8.27% (inactive).
Consider `O=C(Nc1cc(Cl)ccc1O)c1nn2c(c1Cl)NC(c1cccs1)CC2C(F)(F)F` (configuration not stated), for which the inhibition was 90% (active).
With `Cc1cc2c(N3CCC(C(=O)Nc4cccc(C(F)(F)F)c4)CC3)nccc2s1` the figure was 80.9% (active).
For `CCn1c(C2CCN(C(=O)Nc3ccc(Br)c(C)c3)C2)nc2cccnc21` (configuration not stated), the inhibition was 25.2% (inactive).
Regarding `COc1cccc2cc(-c3cc(=O)oc4cc5c(cc34)CCCC5)oc12`, the inhibition was -2.8% (inactive).
As for `CC(C)C(=O)Nc1c2c(nn1-c1ccc(Cl)cc1)CSC2`, the inhibition is -5% (inactive).
On to `COc1cc(CN2CCN(CCO)CC2)c([N+](=O)[O-])cc1OC`, for which the inhibition is 1.8% (inactive).
With `O=C1CCN(Cc2ccc([N+](=O)[O-])cc2)CCN1[C@H](CO)Cc1ccccc1` the figure was 6.4% (inactive); with `Cc1ccc(N2C(=O)CC(Nc3ccc(N4CCOCC4)cc3)C2=O)c(Br)c1` (configuration not stated), 60.1% (active) and 18.3% (inactive).
As for `O=C(/C=C/c1ccc(Cl)cc1)Nc1cc2ccccc2oc1=O`, the inhibition is 0% (inactive).
As for `CCOc1ccc2nc(C(=O)Nc3ccc(Br)cc3)sc2c1`, the inhibition was -2% (inactive).
In the case of `CN(C)CCNC(=O)c1cc2n(n1)CCCN(Cc1cccc(F)c1)C2=O`, the inhibition was -3.78% (inactive).
As to `O=C(C1CC1)N1N=C(c2ccc(Br)cc2)CC1(O)C(F)(F)F` (configuration not stated), the inhibition was -4% (inactive).
In the case of `Cc1cc(C)cc(C(=O)N2CCC(COc3ccccc3C(=O)NC3CC3)CC2)c1`, the inhibition was 9.35% (inactive).
For `CC(C)Oc1ccccc1OCCNCc1ccco1`, the inhibition is -1.4% (inactive).
For the compound `O=C(Cc1ccccc1)Nc1ccc(F)c(Cl)c1`, the inhibition is -11.1% (inactive).
As to `O=C(Nc1ccc2c(c1)OCCO2)C1CCc2sc(C(=O)N3CCCC3)cc2C1` (configuration not stated), the inhibition is 12.3% (inactive).
On to `CCOc1c(Br)cc(/C=C2\NC(=O)N(Cc3ccccc3F)C2=O)cc1OC`, for which the inhibition was -4% (inactive).
As for `CCCC(=O)NC(c1ccccc1OC)c1cc([N+](=O)[O-])c2cccnc2c1O` (configuration not stated), the inhibition is 100% (active).
With `COc1cc(/C=C2\SC(=N)N(c3ccccc3OC)C2=O)ccc1O`, the inhibition was 36% (inactive).
With `COCCNC(=O)C1Cc2ccccc2N2CCN(c3ccccc3)CC12` (configuration not stated), the inhibition is 11.4% (inactive).
As for `CS(=O)(=O)N1CCc2cc(NC(=O)Nc3cccc(C(F)(F)F)c3)ccc21`, the inhibition was 16.1% (inactive).
In the case of `CC1(C)C2CCC1(C)C(OCC(O)CN1CCOCC1)C2` (configuration not stated), the inhibition is 2.6% (inactive).
Consider `COc1ccc(Br)cc1C=C(NC(=O)c1cc(OC)c(OC)c(OC)c1)C(=O)N1CC2CC(C1)c1cccc(=O)n1C2` (configuration not stated), for which the inhibition is 73.4% (active).
As for `Cc1nc2n(n1)C(c1ccc(Cl)cc1)C=C(c1ccc(Cl)cc1)N2` (configuration not stated), the inhibition is 31% (inactive).
The same measure for `CC(C)(C)CC(=O)N1CCN(c2nc(CN3CCCCCC3)cs2)CC1`: -9.3% (inactive).
For `CCCC(O)=C1C(=O)CC(C)(C)CC1=Nc1cccc([N+](=O)[O-])c1`, the inhibition is -1.5% (inactive).
As to `CCc1ccc(OCC(O)CN2CCN(c3ccccc3F)CC2)cc1` (configuration not stated), the inhibition was -21.8% (inactive).
Regarding `CCOc1ccc2c(=O)c(Oc3ccccc3)coc2c1`, the inhibition is -2.3% (inactive).
Turning to `c1ccc(Nc2nc(-c3ccncc3)cs2)nc1`, the inhibition is 18% (inactive).
Turning to `COc1ccccc1C(=O)N1CCC(c2nc(C(=O)N3CCOCC3)c(C)o2)CC1`, the inhibition was -6.99% (inactive).
`Cc1oc(C2CCN(S(=O)(=O)c3ccc(F)cc3)CC2)nc1C(=O)N1CCOCC1`: the inhibition was -2.14% (inactive).
In the case of `CC(SCc1ccccc1)C(=O)Nc1ccc(Cl)cc1` (configuration not stated), the inhibition is -33.9% (inactive).
Turning to `O=C1NC(=O)/C(=C\c2ccc(-c3cccc(Cl)c3)o2)S1`, the inhibition is 58% (active).
For `Cc1cccc(NS(=O)(=O)c2ccc3[nH]c4c(c3c2)CCCC4)c1`, the inhibition was 98.9% (active).
As for `O=C(Nc1ccc(Cl)cc1)c1ccc2nc3ccccc3nc2c1`, the inhibition is 13.5% (inactive).
With `C=CCNC(=O)c1c(F)ccc(S(=O)(=O)N2CCCCCC2)c1F`, the inhibition is -7% (inactive).
On to `COc1cccc(CC(=O)N2CCCC2c2cc(C)on2)c1` (configuration not stated), for which the inhibition is -5.74% (inactive).
As to `O=C1NC(=O)/C(=C\c2ccc(OCc3ccc([N+](=O)[O-])cc3)c(Br)c2)N1`, the inhibition is 10% (inactive).
Take `O=S1(=O)c2ccccc2S(=O)(=O)N1c1cc(F)ccc1F`: the inhibition was 6% (inactive).
As for `COc1ccc(-c2nnc(N3CCC(C(=O)NC4CCCCC4)CC3)o2)cc1`, the inhibition is 7.1% (inactive).
Take `COc1cccc(C(=O)N(CC#N)CC#N)c1`: the inhibition is 4.4% (inactive).
For `CCOc1cc(/C=C2\C(=O)NC(=O)N(c3ccc(F)cc3)C2=O)ccc1O`, the inhibition is 5% (inactive).
For the compound `O=C(C=Cc1ccco1)NCC1COC2(CCCCC2)O1` (configuration not stated), the inhibition was -5.5% (inactive).
As to `COc1ccc(NC(=O)c2cc(S(=O)(=O)NCCc3ccc(Cl)cc3)ccc2F)cc1`, the inhibition was 20% (inactive).
Regarding `COc1ccccc1CNC(=O)C1CCN(c2cncnc2N2CCN(C)CC2)CC1`, the inhibition is 5.19% (inactive).
The same measure for `CCNC(=O)C1Cc2ccc(OC)cc2N2CCN(Cc3ccc(Cl)cc3)CC12` (configuration not stated): 93.9% (active); for `CCOCCCNC(=O)N1CCc2cn(C)c3cccc(c23)C1`: 4.99% (inactive); for `COc1ccccc1CC(=O)N1CCCn2nc(-c3ccc(C)cc3)cc2C1`: 37.9% (inactive).
Turning to `CCCn1c(=O)c2sc(N3CCCC3)nc2n(CC(=O)Nc2cc(F)cc(F)c2)c1=O`, the inhibition is -10.6% (inactive).
Consider `Cc1[nH]c(=O)[nH]c(=O)c1S(=O)(=O)NC1=NCCS1`, for which the inhibition is 3% (inactive).
